# Pf growth 48h: P. falciparum growth inhibition at 48 hours (one generation); 310,000 compounds, 5.9% hits; P. falciparum luciferase growth in erythrocytes, 48 h; Potency, µM (titrated, usually from 28.7 µM), for inactives: at the top dose activity change, negative = inhibition, most hits filed as inhibitors; further: on the % scale 0 is the no-effect control and ±100 the full control effect
#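 Luciferase-expressing P. falciparum in infected erythrocytes (2% hematocrit, 0.1% parasitemia final) in RPMI 1640/0.5% Albumax were exposed to compound for 48 hours at 37 C, 5% CO2; growth read as luminescence.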
# SARS PLP yeast: blocks SARS-CoV papain-like protease in a yeast assay; 330,000 compounds, 0.19% hits; Potency, µM (titrated, usually from 32.9 µM), inactives show top-dose activity, positive = growth rescue, hits mostly activators; S. cerevisiae expressing SARS-CoV PLpro, growth rescue; AID 485353; calls by dose curve; further: 0% is about no effect; nearly all actives have a fitted effect of over 55% in size
# NS1 function inh: inhibitors of influenza NS1 protein function. Potency, µM (top dose mostly 46.1 µM), without a hit: top-dose activity, positive = more growth. 270,000 compounds, 0.4% hits. AID 2326; calls by dose curve; further: actives are rising curves; nearly all actives have a fitted effect of over 50% in size
#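 A cell-based growth assay was used: compounds that relieve NS1-induced slow growth of budding yeast raise OD600. Assay medium was yeast nitrogen base with ammonium sulphate and -URA supplement, pH 6.0, with 2% galactose.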
# Pf growth 96h: P. falciparum growth inhibition at 96 hour, primary screen for plastid delayed-death inhibitors; P. falciparum luciferase reporter growth, 96 h; Potency, µM (series often up to 28.7 µM), for inactives: top-dose activity change, negative = inhibition, usual class: inhibitors; 320,000 compounds, 6.9% hits; AID 504834; further: on the % scale 0 is the no-effect control and ±100 the full control effect
#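 Compounds incubated with erythrocytes infected by luciferase-expressing P. falciparum (2% hematocrit, 0.05% parasitemia final) for 96 hours, 37 C in 5% CO2. Growth inhibition scored as decreased luciferase luminescence.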
# HCV inhibitor: HCV inhibition; Potency, µM (titrated, usually from 41.8 µM), without a hit: top-dose activity change, negative = inhibition, most hits filed as inhibitors; Huh7.5.1 HCVcc-Cre infection, luciferase reporter, 44 h; 340,000 compounds, 3.4% hits; further: on the % scale 0 is the no-effect control and ±100 the full control effect
#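 Seed cells (1,000/well) for 4 h; treat with compound and infect with HCVcc-Cre, moi about 0.5. Incubate 44 h, then detect luciferase activity.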
# AMA1 RON2 block: disrupts binding of P. falciparum AMA1 to RON2 | AlphaScreen AMA1-biotinylated RON2 peptide binding | Potency, µM (doses to about 58.2 µM), inactives show top-dose activity change, negative = inhibition, actives largely listed as inhibitors | 360,000 compounds, 0.2% hits | AID 720542;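 further: 0% = vehicle wells and -100% = peptide control; nearly all actives have a fitted effect of over 45% in size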
#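 AMA1 (3D7) with his tag at 25 nM final met compounds first, then biotinylated RON2 peptide at 25 nM; detection used donor plus acceptor beads, 10 µg/mL apiece, read by AlphaScreen after 30 min at room temperature.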
# * marks the source's active call; other numbers are inactive results; ? = inconclusive; . = no result given; [ ] = dose if it differs, or a comment. A selection: hits, their analogues and other compounds. The true share with any hit is near 12%. Unless noted, the call rests on the fitted dose curve; in most records, active means well fitted curve in the direction sought with a large enough effect; inconclusive means small, poorly fitted or top-dose-only effect, or another doubt; inactive means no such curve, though single readings can be large; an effect the other way counts as inactive or inconclusive. Potency means the concentration at half of the fitted maximal effect.
SMILES,Pf growth 48h,SARS PLP yeast,NS1 function inh,Pf growth 96h,HCV inhibitor,AMA1 RON2 block
CCCCn1c(-c2ccco2)nc2oc3ccccc3c(=O)c2c1=O,?,0%,-5%,9.3µM*,7%,-6%
Cc1ccc(C)c(-c2ccc(=O)n(Cc3c(F)cccc3Cl)n2)c1,-21%,-4%,-49%,?,?,7%
Cc1cccc(Cl)c1OCCCN1CCOCC1,13%,-5%,-3%,3.7µM*,6%,-26%
COc1ccc(OC)c(S(=O)(=O)NCc2nc3nc(C)cc(C)n3n2)c1,-7%,-1%,9%,13µM*,11%,-6%
O=[N+]([O-])c1ccc(O)c(/C=N/Nc2nc3ccccc3[nH]2)c1,2.3µM*,11µM*,2%,76%,11µM*,41%
CN(CCOc1ccc(Cl)cc1)CC(O)c1ccccc1 (configuration not stated),9.3µM*,1%,0%,?,?,2%
C#CCOCCOCCOCCNc1nc(N2CCN(C(=O)[C@H]([C@@H](C)CC)n3cc(CCCCN)nn3)CC2)nc(N2CCN(C(=O)[C@H](C)n3cc(CCCN=C(N)N)nn3)CC2)n1,?,-16%,.,4%,12%,-1%
O=C(Nc1cccc(-c2csc(Nc3cccc(C(F)(F)F)c3)n2)c1)c1cc([N+](=O)[O-])cc(C(F)(F)F)c1,?,-5%,5%,?,?,-27%
COc1ccc(OC)c(NC2=C(Cl)C(=O)N(Cc3ccccc3)C2=O)c1,-25%,-1%,-3%,-13%,-2%,13µM*
COc1cc(/C=N/NC(=O)C2COc3ccccc3O2)ccc1O (configuration not stated),37%,0%,0%,5%,6%,20%
CC(C)(C)c1nc2ccccc2c2nnc(SCC(=O)Nc3nc4ccccc4s3)n12,-5%,-1%,5%,35%,13µM*,?
COc1ccc(NS(=O)(=O)c2cc(NC(=O)C3=NN(c4ccccc4)C(=O)CC3)ccc2C)cc1,.,.,.,.,-16%,-10%[11.6 µM]
O=C(Nc1ccccc1)c1cc([N+](=O)[O-])ccc1Cl,44%,-1%,-3%,42%,?,2%
CCOc1ccc(NC(=O)C2CCCN(S(=O)(=O)c3ccc4c(c3)CCCN4C(C)=O)C2)cc1 (configuration not stated),12µM*,5%,8%,?,?,0%
O=C(Nc1ccc(F)cc1)c1cc(-c2ccncc2)nc2c(Cl)cccc12,2.1µM*,3%,-9%,22%,?,-10%
CC[n+]1c(C=C2C=C(C)OC(C)=C2)sc2ccccc21,?,-2%,.,?,2.5µM*,1%
CC(C)OC(=O)CSc1nnc2c3ccccc3n(C)c2n1,9%,15%,-9%,-11%,20%,-2%
CSCCC(NC(=O)c1ccc(Cl)c([N+](=O)[O-])c1)C(=O)N1CCN(C/C=C/c2ccccc2)CC1 (configuration not stated),?,1%,.,?,?,?
CCOC(=O)CC(=O)CSc1ncnc2c1nnn2-c1ccc(OC)cc1,?,2%,.,12%,-5%,64%
Cc1cc(C)c(C)c(OCC(=O)O/N=C(\N)c2ccccn2)c1,.,0%,-56%,?,10µM*,42%
CCC(=O)Nc1ccc(N2CCN(Cc3ccccc3F)CC2)cc1,?,3%,0%,9.3µM*,-4%,-5%
C=CCNCC(=O)Nc1sc2c(c1C(=O)Nc1ccc(OC)cc1OC)CCC2,12µM*,0%,2%,32%,10µM*,58%
Cc1ccc(N=C2NC(=O)S/C2=C\c2ccco2)cc1,?,5%,18%,?,?,-12%
CCOC(=O)Cc1csc(NC(=O)Cn2c(=O)oc3ccccc32)n1,3%,2%,1%,23%,10%,0%
CC(=O)N1CCN(c2ccccc2NC(=O)COc2ccc(Br)cc2)CC1,?,-6%,-14%,4.7µM*,-15%,-3%
SMILES,Pf growth 48h,SARS PLP yeast,NS1 function inh,Pf growth 96h,HCV inhibitor,AMA1 RON2 block
CCCCCCN(C(=O)CCCCCN1C(=O)NC(c2ccc([N+](=O)[O-])cc2)C(C(=O)OCc2ccccc2)=C1C)C(C(=O)NCCCC)C1CCCCC1 (configuration not stated),.,1%,.,.,14%,1%
O=C(CSc1nc2cc(Cl)ccc2s1)c1ccco1,39%,-6%,-48%,10µM*,-25%,66%
COc1cccc(Cn2cnc3c(NS(=O)(=O)c4ccc(Cl)cc4)c(C)c(C)cc32)c1,13µM*,0%,6%,4.7µM*,4%,7%
CN(C(=O)c1c[nH]c(=O)cc1C(F)(F)F)c1ccc(Cl)cc1,?,0%,-1%,?,2%,-4%
COc1cccc(CNCc2ccco2)c1O,0%,12%,?,12µM*,30%,-6%
CC(C)c1ccc(CC(=O)N2CCC2(C)C(=O)NS(=O)(=O)c2cccc(C#N)c2)cc1 (configuration not stated),.,.,.,.,.,4%
CCN1CCC(Nc2ccnc3cc(Cl)ccc23)CC1,0.033µM*,-2%,2%,0.0041µM*,-2%,5%
COc1cccc(C(=O)NCCCNC(=O)c2cccc(OC)c2)c1,8%,-7%,5%,-15%,11%,2%
O=C(c1cn(-c2ccccc2)nc1-c1ccc(F)cc1)N1CCOCC1,-4%,0%,-22%,10%,-16%,-9%
Cc1cc(/C=C2/C(=N)N3C(=NC2=O)SN=C3S(C)(=O)=O)c(C)n1-c1ccc(F)cc1,?,2%,.,-18%,10%,-1%
Fc1ccc(NC(=S)NCCN2CCOCC2)c(F)c1F,12%,-1%,0%,26%,13%,5%
CCN(CC)c1ccc2c(c1)CCCN2,10µM*,13µM*,4%,10µM*,11µM*,.
CCCCCCn1c(O)c(C=NC2CCCCC2N)c(=O)[nH]c1=O (configuration not stated),8%,-2%,0%,6.6µM*,-3%,76%
O=C(Nc1nc(-c2ccccn2)cs1)c1ncc(Cl)c(Cl)c1Cl,?,.,-163%,13µM*,-10%,?
O=C(NCc1ccco1)C(c1ccco1)N(CCc1ccccc1)C(=O)Cn1nnc2ccccc21 (configuration not stated),?,-5%,-26%,2.3µM*,-10%,-4%
COc1ccc(C(=O)Nc2ccc(NC(=O)CSc3nnc(-c4ccncc4)n3C)cc2)cc1,5%,10%,-5%,?,-15%,-15%
O=c1[nH]c(C2CCCN(S(=O)(=O)c3cccc(F)c3)C2)nc2c1nnn2Cc1ccccc1 (configuration not stated),7.4µM*,3%,26%,?,8%,-2%
CCOc1ccc2nc(N/C(N)=N/C(=S)Nc3cccc(OC)c3)nc(C)c2c1,?,-1%,9%,?,?,83%
CC[C@H](CO)Oc1cc(NCc2ccc(Cl)c(Cl)c2)c2ncn(C(C)C)c2c1,.,1%,.,.,11µM*,?

# Screens as filed in PubChem BioAssay.
